Compound activity: PubChem BioAssay, National Center for Advancing Translational Sciences (NCATS)
Akt phos inh = inhibitors of Akt phosphorylation; activity change, % for hits at 50 µM; actives 0.32% (n = 360,000); Neuro2A IGF-stimulated pAkt S473 HTRF, 20 min; stronger effect = lower value; in the data active means activity change below about -80%; inconclusive means mostly about -51% to -80%
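Neuro2A cells in DMEM with 0.5% FBS, overnight at 37 deg C, given compound at single 50 µM final, then IGF (6 nM final) for 20 min at 37 deg C. Lysed; phospho-Akt Ser473 by HTRF after 24 h, 665/615 ratio.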
CCT modulator = cytosolic chaperonin activity modulation. actives 0.3% (n = 360,000). purified chaperonin ATPase assay, HTRF ADP detection, 30 min. activity change, % (test concentration not listed), hits read low. AID 651819; in the data active means activity change below about -30%
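Enzyme 40 or 20 nM (batch-dependent) in Tris pH 7.4/KCl/MgCl2/DTT; cpd 76 uM single point; ATP 10 uM; 30 min 37 °C; Transcreener ADP HTRF detection, 30 min RT; ratio 665/615.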
GRP78 ERSR act = ER stress response induction in glioma; U87-MG GRP78 promoter luciferase reporter, 16 h; actives 0.02% (n = 420,000); Potency, µM, most hits filed as activators; further: series mostly up to about 76 µM; nearly all actives have a fitted effect of over 35% in size
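Stably transfected U87-MG glioma cells carrying a GRP78-based luciferase sensor; 16 h compound incubation. Luminescence end-point read 10 min after Bright-Glo addition at room temperature.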
IDH1 R132H inh = inhibitors of human mutant IDH1 R132H | IDH1-R132H enzyme, NADPH consumption, diaphorase/resazurin fluorescence | Potency, µM (doses to about 76.6 µM), most hits filed as inhibitors | actives 0.093% (n = 390,000); further: nearly all actives have a fitted effect of over 65% in size
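IDH1-R132H (0.5 ug/mL) preincubated 30 min with compound, then NADPH (0.016 mM) and alpha-KG (2 mM) added; 80 min at RT, pH 7.5. Remaining NADPH coupled via diaphorase/resazurin to fluorescence (540/590 nm); concentration-response curves normalized to no-enzyme control.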
GLS inhibitor = glutaminase GLS (human) inhibition | GLS enzymatic activity, qHTS titration | AID 624170 | Potency, µM (top dose mostly 45.5 µM), actives largely listed as inhibitors | O94925 | actives 0.21% (n = 410,000)
Target sequence (O94925 whole entry, looked up): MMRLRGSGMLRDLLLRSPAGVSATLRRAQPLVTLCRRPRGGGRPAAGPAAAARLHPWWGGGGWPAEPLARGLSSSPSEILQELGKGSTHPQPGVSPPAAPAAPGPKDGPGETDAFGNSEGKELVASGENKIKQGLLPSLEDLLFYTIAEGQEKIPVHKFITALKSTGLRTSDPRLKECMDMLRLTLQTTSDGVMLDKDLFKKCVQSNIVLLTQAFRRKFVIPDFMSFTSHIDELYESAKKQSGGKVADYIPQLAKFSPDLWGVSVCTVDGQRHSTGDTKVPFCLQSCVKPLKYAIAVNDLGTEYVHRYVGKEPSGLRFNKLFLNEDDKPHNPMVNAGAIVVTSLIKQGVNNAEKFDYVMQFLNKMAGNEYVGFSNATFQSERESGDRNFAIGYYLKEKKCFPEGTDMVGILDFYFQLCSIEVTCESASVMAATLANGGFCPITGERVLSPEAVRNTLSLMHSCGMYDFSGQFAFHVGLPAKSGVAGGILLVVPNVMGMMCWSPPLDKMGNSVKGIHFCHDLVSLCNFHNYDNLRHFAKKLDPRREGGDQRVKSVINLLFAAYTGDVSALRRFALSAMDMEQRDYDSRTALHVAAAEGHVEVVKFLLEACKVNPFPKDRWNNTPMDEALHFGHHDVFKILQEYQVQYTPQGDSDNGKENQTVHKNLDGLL
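hKGA in 45 mM KH2PO4 (pH 8.2), 0.02% Tween-20 with compound, then 1mM L-Glutamine (stock as added) plus glutamate oxidase/HRP/Amplex red coupling mix. Fluorescence read initially and after 30 min at RT; signal change reflects glutamate formation.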
MmCpn inh = M. maripaludis TRiC chaperonin inhibition; purified Mm-Cpn ATPase, ADP Transcreener TR-FRET; Potency, µM (highest dose often 76.9 µM), most hits filed as inhibitors; actives 0.031% (n = 330,000); AID 504842; further: nearly all actives have a fitted effect of over 80% in size
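TR-FRET (320 nm excitation; 590 and 665 nm emission) reports ADP made from 10 uM ATP by 25 nM enzyme; compounds were preincubated 10 min, reaction run 30 min, both at 37°C.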
Numbers stand for hits; - = inactive; ? = inconclusive; . = no result shown. Rows were chosen to be rich in hits. Some 0.85% of all compounds tested hit in one or more screens of this group. Unless noted, the call rests on the fitted dose curve; in most records, active means well fitted curve in the direction sought with a large enough effect; inconclusive means small, poorly fitted or top-dose-only effect, or another doubt; inactive means no such curve, though single readings can be large; an effect the other way counts as inactive or inconclusive.

SMILES	Akt phos inh	CCT modulator	GRP78 ERSR act	IDH1 R132H inh	GLS inhibitor	MmCpn inh
COc1cccc(OCc2nc3ncc(Br)cc3[nH]2)c1	-97.1%	-	-	-	-	-
CN(C1CCS(=O)(=O)C1)S(=O)(=O)c1ccccc1 (configuration not stated)	-	-	-	-	16µM	-
CC(=O)Nc1ccc(S(=O)(=O)N2CCC(n3cnc4cc(F)ccc43)CC2)cc1	-106%	-	-	-	-	-
S=c1[nH]nc(-c2ccccn2)n1/N=C/c1ccccc1	-	-	-	-	-	-
O=S1(=O)CC(N2CC=CC2)CN1C1CCCCC1 (configuration not stated)	-	-	-	.	11µM	.
COc1cc(O)ccc1CN1CCc2nnc(C(C)NC(=O)c3cc(F)ccc3F)n2CC1 (configuration not stated)	.	.	-	.	.	.
CN1C(=CC=C2C=C(I)C(=O)C(I)=C2)C(C)(C)c2ccccc21	-	-	-	46µM	-	-
CCOc1ccccc1N1CCN(C(=O)CN2C(=O)NC3(CCCC3)C2=O)CC1	-	-	-	-	-	-
COc1cc(/C=N/NC(=O)C(=O)N2CCCCCC2)ccc1O	-	-	-	-	8.9µM	?
Cc1cccc(C)c1NC(=O)CSc1nc(C)c(CC(=O)c2ccc(Br)cc2)c(C)c1C#N	-102%	-	-	-	-	-
CCOc1ccccc1N1C(=O)CC(Sc2ncccc2C(=O)O)C1=O (configuration not stated)	-	-	-	-	17.8µM	-
Cc1cccc(NC(=O)c2cc(=O)c3ccccc3o2)c1	-	-	-	-	-	-
Cc1cc(C)n(Cc2cccc(C(=O)NCC3Cc4cccc(-c5ncccn5)c4O3)c2)n1 (configuration not stated)	.	.	-	.	.	.
O=C(NCCN1CCOCC1)c1ccc(F)cc1	-101.0%	-	-	-	-	-
COc1ccc(Cc2nnc(NN)[nH]c2=O)cc1OC	-	-	-	-	22.4µM	-
COc1cc(=O)n2c(c1C(=O)NCc1ccco1)CCN(Cc1ccc3nsnc3c1)CC2	.	.	-	.	.	.
Nc1nnc(SC2CC(=O)N(c3ccccc3)C2=O)s1 (configuration not stated)	-	-97.1	-	-	-	-
COC(=O)c1c(-c2ccc(S(C)(=O)=O)cc2)sc2ccc(OC)cc12	-	-	-	-	-	?
O=C1CC(N2CCN(c3nc4ccccc4s3)CC2)C(=O)N1Cc1cccs1 (configuration not stated)	-142.9%	-	-	-	-	-
CN1CCN(C2CN(C3CCCCC3)S(=O)(=O)C2)CC1 (configuration not stated)	-	-	-	.	-	.
COc1ccc(/C=C2\SC(N)=NC2=O)cc1	-	-	-	-	-	-
O=C(CCNc1ccc(Cl)cc1)c1cccs1	-	-	-	-	-	-
O=C(Cc1ccccc1)Nc1nccs1	-	-	-	-	-	-
C[n+]1cc2c3c(ccc2c2ccc4cc5c(cc4c21)OCO5)OCO3	.	.	-	.	3.2µM	.
C(=N\NC1=Nc2cccc3cccc1c23)/c1ccccc1	-	-	-	-	-	-
SMILES	Akt phos inh	CCT modulator	GRP78 ERSR act	IDH1 R132H inh	GLS inhibitor	MmCpn inh
CCC1CN(CC(=O)NC(C)CO)Cc2cc(OC)ccc2O1 (configuration not stated)	.	.	-	.	.	.
COC(=O)c1c(-c2ccc(S(C)(=O)=O)cc2)sc2cc(OC)ccc12	-	-	-	-	-	35.5µM
CC(=O)Nc1ccc(-c2csc(N3CCC(C(N)=O)CC3)n2)cc1	.	.	.	.	.	-
Cc1ccn(CCC(=O)NCC2Cc3cc(Cl)cc(-c4ccc5[nH]ccc5c4)c3O2)n1 (configuration not stated)	.	.	-	.	.	.
COc1ccc(/C=C/C(=O)Nc2ccccc2C(=O)O)cc1	-	-36.0	-	-	-	-
C#CCOCCOCCOCCNc1nc(N2CCN(C(=O)CCCCCCCCCCNC(=O)[C@H]([C@@H](C)CC)n3cc(CCCCN=C(N)N)nn3)CC2)nc(N2CCN(C(=O)CCCCCCCCCCNC(=O)[C@H](CCCCN)n3cc(C)nn3)CC2)n1	-	-	-	-	15.8µM	-
CCCc1nc(SCC(=O)N2CCN(c3ccccc3)CC2)c2c(=O)n(C)c(=O)n(C)c2n1	-	-39	-	-	-	-
CCOC(=O)c1ccc(N2N=C(C)/C(=C/C=C/c3ccco3)C2=O)cc1	-	-	-	-	-	-
O=C(Cc1ccccc1[N+](=O)[O-])Nc1nccs1	-	-32.6	-	-	-	-
COc1ccc(N2C(=O)CC(N3CCOCC3)C2=O)cc1 (configuration not stated)	-110.3%	-	-	-	-	-
COC(=O)CCC(NC(=O)c1cc(C)oc1C)C(=O)OC (configuration not stated)	-105%	-	-	-	-	-
CC(NC(CCc1ccccc1)C(=O)O)C(=O)N1CCCC1C(=O)O (configuration not stated)	.	.	-	.	-	.
CCOc1ccccc1N(C(=O)c1snc(C(N)=O)c1N)C(CC)C(=O)NC1CCCC1 (configuration not stated)	-	-	-	-	-	-
COc1ccc(NS(=O)(=O)c2ccc(NC(=S)NCC3CCCO3)cc2)cc1 (configuration not stated)	-	-	-	-	-	?
CC(c1cccs1)N(Cc1ccco1)C(=S)Nc1ccc(F)c(Cl)c1 (configuration not stated)	-	-59	-	-	-	-
COc1ccc(OCC(O)Cn2c(=N)n(CCN3CCCCC3)c3ccccc32)cc1 (configuration not stated)	-	-	-	-	?	-
CCOC(=O)C1=C(C)N=C2SC(C(=O)OC)=CC(=O)N2C1c1cccc(OC)c1 (configuration not stated)	-	-	-	-	-	-
COc1ccc(-c2cnc3c(NC(C)=O)cc(-c4cccc(C(=O)N(C)C)c4)cn23)cc1OC	.	-33.0	-	.	-	.
CCCS(=O)(=O)NCc1c(C)ncc2c1CCN(C(=O)/C=C/c1ccccc1)C2	.	.	-	.	.	.
CCOc1ccccc1NC(=O)N1C2CCCC1CC(NC(=O)C1CC1)C2 (configuration not stated)	-88%	-	-	-	-	?
CCOc1ccccc1N(CC(=O)Nc1ccc(S(=O)(=O)N2CCOCC2)cc1)S(=O)(=O)c1ccccc1	-127.3%	-	-	-	-	-
COC(=O)C1OC2(OC1C(=O)OC)c1ccccc1-c1ccccc12 (configuration not stated)	-120%	-	-	-	-	-
